From PubChem BioAssay AID1259319 (Sanford-Burnham Center for Chemical Genomics, 2017)
Hit rate of the full screen: of about 3,000 compounds, about 1,800 (60%) were called active. So high a share suggests a set chosen from earlier hits. A selection follows. Unmarked numbers belong to inactive results.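 Rule for the calls: active = activation at or above a set limit, or at least 3 SD above the negative control mean; inactive = the rest.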

What follows are molecules tested against Nuclear receptor subfamily 1 group D member 1 (Homo sapiens) (UniProt P20393) (assay: Rev-erbα–DNA interaction modulation, retest – biochemical, FITC-DNA, fluorescence polarization, single point, confirmation (AID 1259319;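 note: 0% = 35 nM protein with DMSO and 100% = 750 nM protein high control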)). Settings: Rev-erb alpha FITC-DNA binding, 90 min, at 25 µM, stronger effect = higher value.
Sequence of Nuclear receptor subfamily 1 group D member 1 (Homo sapiens) (P20393 whole entry, looked up): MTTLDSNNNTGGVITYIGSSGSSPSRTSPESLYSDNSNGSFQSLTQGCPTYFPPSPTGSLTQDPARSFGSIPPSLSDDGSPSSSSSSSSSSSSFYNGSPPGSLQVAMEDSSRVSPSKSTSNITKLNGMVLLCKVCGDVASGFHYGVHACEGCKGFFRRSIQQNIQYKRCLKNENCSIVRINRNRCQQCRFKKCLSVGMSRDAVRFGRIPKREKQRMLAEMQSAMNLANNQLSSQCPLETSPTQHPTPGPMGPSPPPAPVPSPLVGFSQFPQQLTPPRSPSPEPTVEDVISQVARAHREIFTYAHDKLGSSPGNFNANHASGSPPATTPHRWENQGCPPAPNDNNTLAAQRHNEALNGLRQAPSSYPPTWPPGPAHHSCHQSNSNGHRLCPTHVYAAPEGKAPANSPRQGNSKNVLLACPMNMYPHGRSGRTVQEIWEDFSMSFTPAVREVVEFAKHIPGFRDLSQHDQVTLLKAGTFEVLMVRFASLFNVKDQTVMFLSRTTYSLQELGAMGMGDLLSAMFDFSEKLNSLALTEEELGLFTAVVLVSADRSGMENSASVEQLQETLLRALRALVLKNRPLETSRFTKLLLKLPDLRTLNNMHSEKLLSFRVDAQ
O=C(COC(=O)c1ccccc1SCC(=O)NC1CCCCC1)NC1CCCCC1 was tested, and the activation was 86.9% (active). Work on CCOc1cccc(NC(=O)Cn2nc(-c3ccc4c(c3)OCCO4)ccc2=O)c1 yielded an activation of 15.3%. For COc1ccc(-c2nnc3ccc(SCc4ccccc4)nn23)cc1, the activation was 14.9% (active). Work on Cc1ccc(-n2c(SCC(=O)NCCC3=CCCCC3)nc3n[nH]c(C)c3c2=N)cc1Cl yielded an activation of 14.5%. CCOC(=O)c1sc(=NC(=O)c2ccc(Br)cc2)n(C)c1C was tested, and the activation was 26.1% (active). With COc1ccc2sc(-c3ccc(S(C)(=O)=O)cc3)c(-c3ccc(C(N)=O)cc3)c2c1 the activation was 5.94%. COc1ccc(S(=O)(=O)N2CCN(c3ncnc4c(-c5ccccc5)nsc34)CC2)cc1 showed an activation of 8.1%. In the case of CCOC(=O)C1=C(c2ccccc2)O/C(=C(/C(=O)OC)C(F)(F)F)S1, the activation was 0.229%. In the case of CCN1C(=O)/C(=C\N2CCN(c3cccc(Cl)c3)CC2)SC1=S, the activation was 204% (active). COc1ccc(-c2csc3ncnc(N4CCN(S(=O)(=O)c5ccccc5C#N)CC4)c23)cc1 showed an activation of 14.6%. In the case of Cc1c(-c2ccccc2)nc(N)c(C#N)c1-c1cccs1, the activation was 16.4%. For COc1ccc(/C=C2\SC(=S)N(CCCC(=O)NC3CCCC3)C2=O)cc1OC, the activation was 31.3% (active). Fc1ccc(CNc2nc3ccccc3n3nnnc23)cc1 was tested, and the activation was 27% (active). Cc1ccc(NS(=O)(=O)c2cc3c(cc2Br)NC(=O)CO3)cc1C gave an activation of 5.15%. COc1ccc(-c2csc(NC(=O)c3ccc(N4C(=O)CCC4=O)cc3)n2)cc1OC was tested, and the activation was 16.5%. For Cc1nonc1NC(=O)CSc1nc2ccccc2cc1C#N, the activation was 39.8% (active). COc1ccc(-n2nc3c(N4CCC(C(=O)NCc5ccccc5)CC4)nnc(C)c3c2C)cc1 was tested, and the activation was 32.9% (active). CCc1ccc2c(c1)cc(CN(C(=S)Nc1ccccc1Cl)C1CC1)c1nnnn12 gave an activation of 2.01%. CCOC(=O)c1c(NC(=O)CN2C(=O)NC3(CCC(C)CC3)C2=O)sc(C)c1CC (stereo not drawn) was tested, and the activation was 11%. With Cc1cccc(Nc2nc3c(S(=O)(=O)c4ccccc4)nnn3c3ccccc23)c1C the activation was 15.8%. In the case of Cc1cc(NC(=O)CSc2nc(C(C)C)nc3sc4c(c23)CCC(C)C4)no1 (stereo not drawn), the activation was 30.8% (active). In the case of Cc1cccc(N(CC(=O)Nc2ccc(-c3nc4ccc(C)cc4s3)cc2)S(C)(=O)=O)c1, the activation was 22.1% (active). Cc1cc(Br)cn2c(Cc3ccccc3C(F)(F)F)c(-c3ccc(Cl)cc3)nc12 was tested, and the activation was 7.64%. Cc1nc2cc(NC(=O)CSc3nc4c(C)cccc4cc3C#N)ccc2s1 was tested, and the activation was 85.3% (active). In the case of COc1cc(OC)c(N2CC(C(=O)Nc3cc(Cl)ccc3N3CCOCC3)CC2=O)cc1Cl (stereo not drawn), the activation was 1.79%. In the case of COc1ccc(-n2ncc3c(N4CCc5ccccc54)ncnc32)cc1, the activation was 40.6% (active). With CCOC(=O)c1ccc(NC(=S)N2CCN(c3ccccn3)CC2)cc1 the activation was 12.8%. With Cc1cc(C)c(/C=C2\C(=O)Nc3ccccc32)[nH]1 the activation was 32.5% (active). In the case of Cc1cc(/C=C(/C#N)C(=O)Nc2ccc(Cl)cc2)c(C)n1-c1cccnc1, the activation was 53.9% (active). In the case of CCCc1nc(SCC(=O)Nc2ccc(S(=O)(=O)N(C)C)cc2)c2ccccc2n1, the activation was 18.2% (active). Work on COc1ccccc1N1CCN(CC(=O)Nc2ccnn2C2CCCC2)CC1 yielded an activation of -5.83%. For COC(=O)c1cccc(Cn2ccc3ccc(-c4ccc5ccn(C(=O)c6ccccc6C)c5c4)cc32)c1, the activation was 89.9% (active). Work on C=CCNC(=O)CC12CC3CC(C1)CC(CC(=O)NCC=C)(C3)C2 yielded an activation of -0.299%. COc1cc2c(cc1NC(=O)CN1CCN(S(=O)(=O)c3ccc(F)cc3)CC1)oc1ccccc12 was tested, and the activation was 3.46%. For COc1ccc(CCNc2nc3ccc(C)cc3n3cnnc23)cc1OC, the activation was 2.71%. COc1ccc(C)cc1Nc1nc(C)nc2c1oc1ccccc12 was tested, and the activation was 28.2% (active). In the case of Cc1nc(SCC(=O)Nc2cc(C)on2)c2c3c(sc2n1)CCCC3, the activation was 43.7% (active). For Cc1ccc(-n2nc3cc(C)c(NC(=O)c4cccnc4)cc3n2)cc1, the activation was 0.139%. COc1ccc(CC(=O)Nc2ccc(-c3nnc(-c4ccc(C)cc4)o3)cc2)cc1 showed an activation of -0.593%. For c1ccc(CSc2ncnc3c2sc2nc(N4CCOCC4)c4c(c23)CCCC4)cc1, the activation was 93.6% (active). For N#Cc1ccccc1Sc1ccccc1C(=O)OCC(=O)NC1CCCCC1, the activation was 35.9% (active). With O=C1Cc2ccccc2Sc2ccc(Cl)cc21 the activation was 23.2% (active). COC(=O)c1sc(NC(=O)c2ccc(OC)cc2OC)nc1C was tested, and the activation was 24.1% (active). In the case of O=C1CCCC2=C1C(c1ccccc1)n1c(s/c(=C/c3cccc(F)c3)c1=O)=N2 (stereo not drawn), the activation was 30% (active). For CCOc1nc(-c2ccc(OC)cc2)ccc1-c1noc(-c2cc(OC)c(OC)c(OC)c2)n1, the activation was 22.3% (active). In the case of CCc1ccccc1NC(=O)c1cc(-c2ccc3c(c2)OCO3)on1, the activation was 10.4%. With C[n+]1ccc(/C=C/c2c[nH]c3ccccc23)cc1 the activation was 136% (active). CCN1/C(=C\c2ccc3ccccc3[n+]2CC)Sc2cc(C)ccc21 was tested, and the activation was 67.5% (active). For CC(C)Cn1c(CN(Cc2ccccc2)Cc2ccccc2)nc2c1c(=O)n(C)c(=O)n2C, the activation was 48.3% (active). For O=C(CCn1c(=S)[nH]c2cc3c(cc2c1=O)OCO3)NCc1ccc(Cl)cc1, the activation was 9.29%. COc1ccccc1CC1(C)C(=O)Nc2ccc(OC(F)(F)F)cc21 (stereo not drawn) was tested, and the activation was 60.9% (active). COc1cccc(-n2c(SCC(=O)c3c[nH]c4ccccc34)nc3ccccc3c2=O)c1 was tested, and the activation was 30.8% (active). CN(C)S(=O)(=O)c1ccc(N2CCCC2)c(C(=O)Nc2ccc(Br)cc2F)c1 showed an activation of 10.4%. With Cn1c(=O)n(C)c2cc(/C=N/NC(=O)c3cccc(Br)c3)ccc21 the activation was 8.29%. Work on Cc1cc(N/C=C\C(=O)c2ccc(Cl)c(Cl)c2)no1 yielded an activation of 4.17%. With CCn1c(SCC(=O)Nc2cccc(F)c2)nnc1-c1cc2cc(Br)ccc2o1 the activation was 26.2% (active). For Fc1c(F)c(C(F)(F)F)c(F)c(F)c1N1CCN(c2ccc3nnc(C(F)(F)F)n3n2)CC1, the activation was 40% (active). In the case of COc1cc(OC)cc(-c2c(C#Cc3ccsc3)c3cc(-c4ccc(SC)cc4)ccc3n2C)c1, the activation was 32.1% (active).
